Experimental data published in PubChem BioAssay (EPA / NIEHS).
Inconclusive results are not listed. Active and inactive are the calls of the source. The calls were made as follows: active = hit-call score of the fitted dose curve at least 0.9, where 1 is the maximum; inconclusive = response in the unintended direction; inactive = score below 0.9.

test system: not listed separately; assay: ATG_M_32_XSP1: Attagene TRANS-FACTORIAL Multi-Species (XSP1) HepG2 Assay for M32 Transcription Factor (Internal Marker) (AID 2283799)
Method in brief: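 HepG2 cells transiently transfected with multi-species TRANS reporter units, dosed 24 h with 3 nM 6-alpha-fluorotestosterone present. Internal-marker reporter mRNA quantified by RT-PCR and capillary electrophoresis; positive-direction fit versus DMSO.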

SMILES | outcome
CC1(C)CCC(Cc2ccc(Cl)cc2)C1(O)Cn1cncn1 (stereo unspecified) | inactive
CC(C)(C)CC(C)(C)c1ccc(O)cc1 | inactive
C[C@]12CCC(=O)C[C@@H]1CC[C@@H]1[C@@H]2CC[C@]2(C)[C@@H](O)CC[C@@H]12 | inactive

target: Peroxisome proliferator-activated receptor gamma (Homo sapiens) (UniProt P37231); assay: ATG_hPPARg_XSP1: Attagene TRANS-FACTORIAL Multi-Species (XSP1) HepG2 Assay for human Peroxisome Proliferator-activated Receptor gamma (PPARg) (AID 2283800)
Sequence (P37231 whole entry, looked up, the tested form may be a part): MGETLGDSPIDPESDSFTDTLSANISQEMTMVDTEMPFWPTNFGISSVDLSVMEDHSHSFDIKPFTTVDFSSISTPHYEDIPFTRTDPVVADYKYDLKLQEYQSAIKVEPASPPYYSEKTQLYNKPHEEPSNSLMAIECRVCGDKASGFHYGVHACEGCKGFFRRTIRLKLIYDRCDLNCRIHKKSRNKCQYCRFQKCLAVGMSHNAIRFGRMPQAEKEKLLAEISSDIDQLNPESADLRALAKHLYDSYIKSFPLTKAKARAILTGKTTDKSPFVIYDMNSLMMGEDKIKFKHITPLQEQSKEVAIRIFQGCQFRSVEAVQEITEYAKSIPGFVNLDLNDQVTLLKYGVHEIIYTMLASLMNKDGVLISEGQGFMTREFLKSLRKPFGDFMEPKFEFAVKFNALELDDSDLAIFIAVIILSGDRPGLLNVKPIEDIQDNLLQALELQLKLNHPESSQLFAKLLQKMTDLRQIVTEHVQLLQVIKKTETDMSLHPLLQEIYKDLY
Method in brief: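 HepG2 cells transiently transfected with GAL4-UAS reporter units carrying chimeric NR-Gal4 proteins; 3 nM 6-alpha-fluorotestosterone present. After 24 h dosing, reporter mRNA quantified by RT-PCR and capillary electrophoresis; gain of signal relative to DMSO.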

SMILES | outcome | AC50
CC1(C)CCC(Cc2ccc(Cl)cc2)C1(O)Cn1cncn1 (stereo unspecified) | inactive | 
COP(=O)(OC)O/C(=C\Cl)c1cc(Cl)c(Cl)cc1Cl |  | 14 µM (active)
CC12CC1(C)C(=O)N(c1cc(Cl)cc(Cl)c1)C2=O (stereo unspecified) | inactive | 

test system: zebrafish Peroxisome Proliferator-activated Receptor gamma (PPARg), gene 557037; assay: ATG_zfPPARg_XSP1: Attagene TRANS-FACTORIAL Multi-Species (XSP1) HepG2 Assay for zebrafish Peroxisome Proliferator-activated Receptor gamma (PPARg) (AID 2283801)
Method in brief: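 HepG2 cells transiently transfected with GAL4-UAS reporter units including a zebrafish PPARg–GAL4 chimera, dosed 24 h with 3 nM 6-alpha-fluorotestosterone present. Reporter mRNA quantified by RT-PCR, FAM labelling, HpaI digestion and capillary electrophoresis; induction versus DMSO.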

SMILES | outcome
CC(C)(C)c1cc(O)ccc1O | inactive
CC1(C)CCC(Cc2ccc(Cl)cc2)C1(O)Cn1cncn1 (stereo unspecified) | inactive
CC(C)(C)CC(C)(C)c1ccc(O)cc1 | inactive
COP(=O)(OC)O/C(=C\Cl)c1cc(Cl)c(Cl)cc1Cl | inactive

target: mouse Peroxisome Proliferator-activated Receptor gamma (PPARg), Pparg (gene 19016) (UniProt P37238); assay: ATG_mPPARg_XSP1: Attagene TRANS-FACTORIAL Multi-Species (XSP1) HepG2 Assay for mouse Peroxisome Proliferator-activated Receptor gamma (PPARg) (AID 2283802)
Sequence (P37238 whole entry, looked up, the tested form may be a part): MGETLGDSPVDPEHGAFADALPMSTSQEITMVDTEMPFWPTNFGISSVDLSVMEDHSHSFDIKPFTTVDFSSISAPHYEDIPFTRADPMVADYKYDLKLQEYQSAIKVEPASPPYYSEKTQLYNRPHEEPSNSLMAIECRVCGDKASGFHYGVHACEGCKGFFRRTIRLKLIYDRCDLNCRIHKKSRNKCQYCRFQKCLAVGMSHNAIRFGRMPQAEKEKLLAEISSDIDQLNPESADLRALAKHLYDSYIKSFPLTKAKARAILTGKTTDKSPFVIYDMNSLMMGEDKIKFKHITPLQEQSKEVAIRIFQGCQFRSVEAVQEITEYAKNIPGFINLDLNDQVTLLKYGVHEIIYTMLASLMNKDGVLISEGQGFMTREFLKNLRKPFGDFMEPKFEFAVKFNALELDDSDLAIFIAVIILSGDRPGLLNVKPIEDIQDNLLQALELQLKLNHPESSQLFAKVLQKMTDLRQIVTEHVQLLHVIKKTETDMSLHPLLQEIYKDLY
Method in brief: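 HepG2 cells transiently transfected with GAL4-UAS reporter units driven by mouse PPARg–GAL4 chimera; 3 nM 6-alpha-fluorotestosterone present. After 24 h dosing, reporter mRNA quantified by RT-PCR, fluorescent labelling and capillary electrophoresis; gain of signal versus DMSO.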

SMILES | AC50
CC(C)(C)c1cc(O)ccc1O | 14.9 µM (active)
CC1(C)CCC(Cc2ccc(Cl)cc2)C1(O)Cn1cncn1 (stereo unspecified) | 78.6 µM (active)
COP(=O)(OC)O/C(=C\Cl)c1cc(Cl)c(Cl)cc1Cl | 32.3 µM (active)
CC12CC1(C)C(=O)N(c1cc(Cl)cc(Cl)c1)C2=O (stereo unspecified) | 39.2 µM (active)

target: Nuclear receptor subfamily 1 group I member 2 (Mus musculus) (UniProt O54915); assay: ATG_mPXR_XSP1: Attagene TRANS-FACTORIAL Multi-Species (XSP1) HepG2 Assay for mouse Pregnane X Receptor (PXR) (AID 2283803)
Sequence (O54915 whole entry, looked up, the tested form may be a part): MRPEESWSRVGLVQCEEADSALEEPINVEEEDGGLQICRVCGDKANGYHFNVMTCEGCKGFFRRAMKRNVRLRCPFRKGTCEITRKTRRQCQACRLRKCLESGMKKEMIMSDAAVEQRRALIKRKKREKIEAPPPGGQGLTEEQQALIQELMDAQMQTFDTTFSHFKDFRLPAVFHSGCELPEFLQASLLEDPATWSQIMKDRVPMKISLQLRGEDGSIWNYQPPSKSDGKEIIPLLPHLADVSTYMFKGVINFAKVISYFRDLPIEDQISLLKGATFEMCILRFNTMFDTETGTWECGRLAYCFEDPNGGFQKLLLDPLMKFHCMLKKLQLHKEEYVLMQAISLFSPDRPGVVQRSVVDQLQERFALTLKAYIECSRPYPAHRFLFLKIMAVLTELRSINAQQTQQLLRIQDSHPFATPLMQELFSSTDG
Method in brief: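 Transiently transfected HepG2 cells expressing a receptor-Gal4 chimera drive a GAL4-UAS reporter; 3 nM 6-alpha-fluorotestosterone included. Reporter mRNA read 24 h post-dose by RT-PCR and capillary electrophoresis; gain of signal relative to DMSO.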

SMILES | AC50 | outcome
CC1(C)CCC(Cc2ccc(Cl)cc2)C1(O)Cn1cncn1 (stereo unspecified) | 2.24 µM (active) | 
CC(C)(C)CC(C)(C)c1ccc(O)cc1 |  | inactive
COP(=O)(OC)O/C(=C\Cl)c1cc(Cl)c(Cl)cc1Cl | 30.3 µM (active) | 
CC12CC1(C)C(=O)N(c1cc(Cl)cc(Cl)c1)C2=O (stereo unspecified) | 19.7 µM (active) | 

target: frog Thyroid hormone Receptor alpha (TRa), thra-a (gene 397942) (UniProt P15204); assay: ATG_frTRa_XSP1: Attagene TRANS-FACTORIAL Multi-Species (XSP1) HepG2 Assay for frog Thyroid hormone Receptor alpha (TRa) (AID 2283804)
Sequence (P15204 whole entry, looked up, the tested form may be a part): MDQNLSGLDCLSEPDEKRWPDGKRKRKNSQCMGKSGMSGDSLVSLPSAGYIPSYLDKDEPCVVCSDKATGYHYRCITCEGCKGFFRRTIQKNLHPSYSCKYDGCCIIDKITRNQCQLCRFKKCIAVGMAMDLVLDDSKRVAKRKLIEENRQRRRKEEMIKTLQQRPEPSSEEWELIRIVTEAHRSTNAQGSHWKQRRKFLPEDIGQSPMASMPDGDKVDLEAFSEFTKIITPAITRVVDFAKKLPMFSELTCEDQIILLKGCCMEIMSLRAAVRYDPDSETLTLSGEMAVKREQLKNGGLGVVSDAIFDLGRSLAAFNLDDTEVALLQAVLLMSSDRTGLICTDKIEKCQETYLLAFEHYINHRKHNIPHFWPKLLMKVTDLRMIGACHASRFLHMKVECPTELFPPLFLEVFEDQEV
Method in brief: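 HepG2 cells transiently transfected with frog TRa-GAL4 chimeric reporter units, dosed 24 hr with 3 nM 6-alpha-fluorotestosterone present; reporter mRNA quantified by RT-PCR, fluorescent labelling and capillary electrophoresis, gain of signal versus DMSO.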

SMILES | outcome
CC(C)(C)c1cc(O)ccc1O | inactive
O=C1C2(Cl)C3(Cl)C4(Cl)C(Cl)(Cl)C5(Cl)C3(Cl)C1(Cl)C5(Cl)C24Cl (stereo unspecified) | inactive
CC(C)(C)CC(C)(C)c1ccc(O)cc1 | inactive
CC12CC1(C)C(=O)N(c1cc(Cl)cc(Cl)c1)C2=O (stereo unspecified) | inactive

target: human Thyroid hormone Receptor alpha (TRa), THRA (gene 7067) (UniProt P10827); assay: ATG_hTRa_XSP1: Attagene TRANS-FACTORIAL Multi-Species (XSP1) HepG2 Assay for human Thyroid hormone Receptor alpha (TRa) (AID 2283805)
Sequence (P10827 whole entry, looked up): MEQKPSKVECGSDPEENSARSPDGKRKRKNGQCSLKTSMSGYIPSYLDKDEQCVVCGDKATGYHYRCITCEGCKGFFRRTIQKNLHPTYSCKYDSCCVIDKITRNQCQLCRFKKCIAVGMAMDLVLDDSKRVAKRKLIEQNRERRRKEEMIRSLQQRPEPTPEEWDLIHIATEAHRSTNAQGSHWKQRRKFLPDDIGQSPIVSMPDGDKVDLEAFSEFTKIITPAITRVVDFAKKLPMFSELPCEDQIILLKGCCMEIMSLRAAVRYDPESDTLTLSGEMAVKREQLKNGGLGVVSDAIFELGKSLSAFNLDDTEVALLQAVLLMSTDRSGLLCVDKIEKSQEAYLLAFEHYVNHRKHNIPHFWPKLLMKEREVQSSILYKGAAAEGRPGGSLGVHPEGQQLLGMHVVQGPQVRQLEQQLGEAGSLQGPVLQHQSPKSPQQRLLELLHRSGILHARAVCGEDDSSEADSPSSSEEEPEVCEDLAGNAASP
Method: ATG_XSP1_multi-species_TRANS is a cell-based, multiplexed assay created by modifying the existing Attagene TRANS-FACTORIAL system to include a panel of nuclear receptors from some or all the following species: human (Homo sapiens), mouse (Mus musculus), frog (Xenopus laevis), zebrafish (Danio rerio), chicken (Gallus gallus), and turtle (Chrysemys picta). The ECOTOX-FACTORIAL format uses HepG2, a human liver cell line, with measurements taken at 24 hours after chemical dosing in a 24-well plate. Xsp1 included 3 nM 6-alpha-fluorotestosterone to partially stimulate the androgen receptor.ATG_hTRa_XSP1 is one of 29 assay components measured or calculated from the ATG_XSP1_multi-species_TRANS assay. It is designed to make measurements of mRNA induction, a form of inducible reporter, as detected with fluorescence intensity signals by Reverse transcription polymerase chain reaction (RT-PCR) and Capillary electrophoresis technology.The assay endpoint ATG_hTRa_XSP1 was analyzed in the positive analysis fitting direction relative to DMSO as the negative control and baseline of activity. Using a type of inducible reporter, measures of mRNA for gain-of-signal activity can be used to understand the reporter gene at the transcription factor-level as they relate to the gene TR. Furthermore, this assay endpoint can be referred to as a primary readout, because this assay has produced multiple assay endpoints where this one serves a reporter gene function. To generalize the intended target to other relatable targets, this assay endpoint is annotated to the nuclear receptor intended target family, where the subfamily is non-steroidal.
Human liver HepG2 cells are transiently transfected with multiple reporter transcription units (MRTUs) in 6-well plates using FuGene 6 reagent (Roche; 3 ml FuGene/1 mg DNA). The MRTU constructs are regulated by a cis-regulating element (promoter). […] A major difference between the CIS and TRANS system is that in CIS activities of endogenous TFs are measured, whereas the TRANS assay evaluates changes in activities of exogenous, chimeric NR-Gal4 proteins. […] At the end of 24 hour incubation, total RNA was isolated using TriZol reagent (Invitrogen). The isolated RNA is then reverse-transcribed using oligo(dT) primer and Mo-MLV reverse transcriptase (Invitrogen) with DNAse I (Ambion) treatment for 30 min. […] The fragments were purified using Qiaquick PCR columns (Qiagen), analyzed on an ABI 3130xL genetic analyzer (Applied Biosystems) with peak positions identified by using a set of X-rhodamine (ROX)-labeled MapMarker1000 molecular weight standards (BioVentures). […]

SMILES | outcome
CC(C)(C)c1cc(O)ccc1O | inactive
O=C1C2(Cl)C3(Cl)C4(Cl)C(Cl)(Cl)C5(Cl)C3(Cl)C1(Cl)C5(Cl)C24Cl (stereo unspecified) | inactive
C[C@]12CCC(=O)C[C@@H]1CC[C@@H]1[C@@H]2CC[C@]2(C)[C@@H](O)CC[C@@H]12 | inactive
CC12CC1(C)C(=O)N(c1cc(Cl)cc(Cl)c1)C2=O (stereo unspecified) | inactive

test system: turtle Thyroid Hormone Receptor, alpha (TRa), gene 101949057; assay: ATG_trTRa_XSP1: Attagene TRANS-FACTORIAL Multi-Species (XSP1) HepG2 Assay for turtle Thyroid Hormone Receptor, alpha (TRa) (AID 2283806)
Method in brief: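 HepG2 cells transiently transfected with GAL4-UAS reporter units and chimeric receptor-Gal4 constructs, with 3 nM 6-alpha-fluorotestosterone present. Reporter mRNA was quantified 24 h after dosing by RT-PCR, 6-FAM labelling and capillary electrophoresis; gain of signal versus DMSO.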

SMILES | outcome
CC1(C)CCC(Cc2ccc(Cl)cc2)C1(O)Cn1cncn1 (stereo unspecified) | inactive
O=C1C2(Cl)C3(Cl)C4(Cl)C(Cl)(Cl)C5(Cl)C3(Cl)C1(Cl)C5(Cl)C24Cl (stereo unspecified) | inactive
CC(C)(C)CC(C)(C)c1ccc(O)cc1 | inactive
C[C@]12CCC(=O)C[C@@H]1CC[C@@H]1[C@@H]2CC[C@]2(C)[C@@H](O)CC[C@@H]12 | inactive
CC12CC1(C)C(=O)N(c1cc(Cl)cc(Cl)c1)C2=O (stereo unspecified) | inactive
